Results: PubChem BioAssay (Tox21)
Records with an inconclusive call do not appear. Where a call stands in place of a potency, no number is given. The source made the active and inactive calls. The call rests on the fitted dose curve.

Each molecule was assayed against Acetylcholinesterase (Homo sapiens) (UniProt P22303) (assay: Acetylcholinesterase (AChE) small molecule antagonists: enzyme-based qHTS assay (AID 1347397; further: nearly all actives have a fitted effect of over 55% in size)). Conditions: Potency: AChE enzyme activity inhibition; outcome: AChE enzyme activity inhibition; series mostly up to 115 µM.
Sequence of Acetylcholinesterase (Homo sapiens) (P22303 whole entry, looked up): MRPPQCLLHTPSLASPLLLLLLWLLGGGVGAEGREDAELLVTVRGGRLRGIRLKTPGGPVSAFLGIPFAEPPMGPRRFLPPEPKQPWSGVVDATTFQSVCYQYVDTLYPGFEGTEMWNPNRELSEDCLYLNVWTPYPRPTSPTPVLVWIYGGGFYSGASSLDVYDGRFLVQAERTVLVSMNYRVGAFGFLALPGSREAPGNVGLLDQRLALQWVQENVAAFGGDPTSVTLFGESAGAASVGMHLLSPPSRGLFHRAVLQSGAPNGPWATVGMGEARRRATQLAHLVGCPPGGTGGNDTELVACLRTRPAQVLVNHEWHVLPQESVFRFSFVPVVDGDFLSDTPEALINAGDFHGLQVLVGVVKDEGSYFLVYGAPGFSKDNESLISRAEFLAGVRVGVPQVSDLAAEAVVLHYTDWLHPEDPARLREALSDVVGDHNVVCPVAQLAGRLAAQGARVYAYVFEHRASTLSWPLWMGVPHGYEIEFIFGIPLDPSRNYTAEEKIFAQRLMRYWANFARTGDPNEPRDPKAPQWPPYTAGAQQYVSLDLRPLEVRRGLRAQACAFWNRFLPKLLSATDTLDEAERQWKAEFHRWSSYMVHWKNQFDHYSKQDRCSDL
Outline: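 Human recombinant acetylcholinesterase; substrate acetylthiocholine; thiocholine quantified with DTNB (colorimetric). Compound preincubation 30 min RT; reaction 10 min RT.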

Structure (SMILES) | Potency
CN=C(NC#N)NCCSCc1nc[nH]c1C | inactive
CCCCCC[C@@H](CCC)C(=O)O | inactive
CC(=O)OC1CC(C)OC(C)O1 (stereo not given) | inactive
CC(=O)O[C@]1(C(C)=O)CC[C@H]2[C@@H]3C=C(Cl)C4=CC(=O)[C@@H]5C[C@@H]5[C@]4(C)[C@H]3CC[C@@]21C | inactive
CN1CCC[C@@H]1Cc1c[nH]c2ccc(CCS(=O)(=O)c3ccccc3)cc12 | inactive
CCCCCCCCC=O | inactive
CCC(C(=O)O)c1ccc(N2Cc3ccccc3C2=O)cc1 (stereo not given) | inactive
O=C(O)[C@H](O)[C@@H](O)[C@H](O[C@@H]1O[C@H](CO)[C@H](O)[C@H](O)[C@H]1O)[C@H](O)CO | inactive
Cc1ccccc1OCC(=O)O | inactive
Nc1ccc(C(=O)N2CC3CC(CN(Cc4ccccc4)C3)C2)cc1 | inactive
CC(=O)O[C@@]12CO[C@@H]1C[C@H](O)[C@@]1(C)C(=O)[C@H](O)C3=C(C)[C@@H](OC(=O)[C@H](O)[C@@H](NC(=O)OC(C)(C)C)c4ccccc4)C[C@@](O)([C@@H](OC(=O)c4ccccc4)[C@H]21)C3(C)C | inactive
Cc1ccncc1 | inactive
CCOC(=O)OCC | inactive
C/C=C(C)/C=C/C=C(C)C | inactive
C=CCOCC(CO)(COCC=C)COCC=C | inactive

These molecules were tested against Acetylcholinesterase (Homo sapiens) (UniProt P22303) (assay: Acetylcholinesterase (AChE) small molecule antagonists: fluorescence cell-based qHTS assay (AID 1347398; further: nearly all actives have a fitted effect of over 50% in size; further: potency means the concentration at half of the fitted maximal effect)). Conditions: SH-SY5Y cells; Potency: AChE activity; outcome: AChE activity; series mostly up to 115 µM.
Outline: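 Thiocholine generated from acetylthiocholine by SH-SY5Y cell AChE is detected with Thiolite Green (Ex/Em 490/520 nm) after 40 min at room temperature, following 30 min compound pretreatment at 37 C.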

Structure (SMILES) | Potency
OCc1ccccc1 | inactive
CCC(C)(C)C(=O)O[C@H]1C[C@@H](C)C=C2C=C[C@H](C)[C@H](CC[C@@H]3C[C@@H](O)CC(=O)O3)[C@H]21 | inactive
CCC1CO1 (stereo not given) | inactive
CCCCC(CC)COC(=O)CCCCC(=O)OCc1ccccc1 (stereo not given) | inactive
CCCCCCCCCCCCCCC(=O)NC(CO)CCCCCCCCCCCCCC (stereo not given) | inactive
O=Cc1c(Cl)cccc1Cl | inactive
Cc1ccc(C)c(O)c1 | inactive
Cc1cc2c(cc1S(N)(=O)=O)S(=O)(=O)CCC2 | inactive
COC(=O)CC(C)CCC=C(C)C (stereo not given) | inactive
CC(=O)OCc1ccccc1 | inactive
c1ccc(Sc2ccccc2)cc1 | inactive
N=c1ccn2c(n1)O[C@H]1[C@H](O)[C@@H](CO)O[C@H]12 | inactive
CCCCOC(=O)[C@H](C)O | inactive
N#C[C@@H]1C[C@@H]2C[C@@H]2N1C(=O)[C@@H](N)C12CC3CC(CC(O)(C3)C1)C2 | inactive
COc1ccc(Cc2cnc(N)nc2N)cc1OC | inactive
CN1CCc2cccc3c2[C@H]1Cc1ccc(O)c(O)c1-3 | 64 µM (active)
O=C(c1ccc(O)cc1)c1ccc(O)c(O)c1O | inactive
CCCCCCCCCCCCCCCC(=O)OC(C)C | inactive
O=C(c1ccccc1)c1ccc(O)cc1O | inactive
CNC(=O)c1ccccc1 | inactive

Structure (SMILES) | Potency
O=c1[nH]c(=O)n([C@H]2CCCO2)cc1F | inactive
O=C(O)c1ccc2cc(O)ccc2c1 | inactive
C=CCCCCCC | inactive
Cc1ccc(OC(=O)CC(C)C)cc1 | inactive
CCN(CC)CC(=O)Nc1c(C)cccc1C(=O)OC | inactive
CN=C(NC#N)NCCSCc1nc[nH]c1C | inactive
CCCCCC[C@@H](CCC)C(=O)O | inactive
CC(=O)OC1CC(C)OC(C)O1 (stereo not given) | inactive
CC(=O)O[C@]1(C(C)=O)CC[C@H]2[C@@H]3C=C(Cl)C4=CC(=O)[C@@H]5C[C@@H]5[C@]4(C)[C@H]3CC[C@@]21C | inactive
CN1CCC[C@@H]1Cc1c[nH]c2ccc(CCS(=O)(=O)c3ccccc3)cc12 | inactive
CCCCCCCCC=O | inactive
CCC(C(=O)O)c1ccc(N2Cc3ccccc3C2=O)cc1 (stereo not given) | inactive
O=C(O)[C@H](O)[C@@H](O)[C@H](O[C@@H]1O[C@H](CO)[C@H](O)[C@H](O)[C@H]1O)[C@H](O)CO | inactive
Cc1ccccc1OCC(=O)O | inactive
Nc1ccc(C(=O)N2CC3CC(CN(Cc4ccccc4)C3)C2)cc1 | inactive
CC(=O)O[C@@]12CO[C@@H]1C[C@H](O)[C@@]1(C)C(=O)[C@H](O)C3=C(C)[C@@H](OC(=O)[C@H](O)[C@@H](NC(=O)OC(C)(C)C)c4ccccc4)C[C@@](O)([C@@H](OC(=O)c4ccccc4)[C@H]21)C3(C)C | inactive
Cc1ccncc1 | inactive
CCOC(=O)OCC | inactive
C/C=C(C)/C=C/C=C(C)C | inactive
C=CCOCC(CO)(COCC=C)COCC=C | inactive

What follows are molecules tested against Acetylcholinesterase (Homo sapiens) (UniProt P22303) (assay: Acetylcholinesterase (AChE) small molecule antagonists: enzyme-based qHTS assay with human liver microsomes (AID 1347399; further: nearly all actives have a fitted effect of over 60% in size)). Conditions: Potency: qHTS inhibition; outcome: qHTS inhibition; series mostly up to 115 µM.
Outline: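 Recombinant human AChE (50 mU/mL in the enzyme mix) and human liver microsomes (0.25 mg/mL final) were preincubated with compound and NADPH (0.25 mg/mL final) for 30 min at 37 C. Acetylthiocholine/DTNB was then added; thiocholine was read colorimetrically after 10 min at room temperature.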

Structure (SMILES) | Potency
OCc1ccccc1 | inactive
CCC(C)(C)C(=O)O[C@H]1C[C@@H](C)C=C2C=C[C@H](C)[C@H](CC[C@@H]3C[C@@H](O)CC(=O)O3)[C@H]21 | inactive
CCC1CO1 (stereo not given) | inactive
CCCCC(CC)COC(=O)CCCCC(=O)OCc1ccccc1 (stereo not given) | inactive
CCCCCCCCCCCCCCC(=O)NC(CO)CCCCCCCCCCCCCC (stereo not given) | inactive
O=Cc1c(Cl)cccc1Cl | inactive
Cc1ccc(C)c(O)c1 | inactive
Cc1cc2c(cc1S(N)(=O)=O)S(=O)(=O)CCC2 | inactive
COC(=O)CC(C)CCC=C(C)C (stereo not given) | inactive
CC(=O)OCc1ccccc1 | inactive
c1ccc(Sc2ccccc2)cc1 | inactive
N=c1ccn2c(n1)O[C@H]1[C@H](O)[C@@H](CO)O[C@H]12 | inactive
CCCCOC(=O)[C@H](C)O | inactive
N#C[C@@H]1C[C@@H]2C[C@@H]2N1C(=O)[C@@H](N)C12CC3CC(CC(O)(C3)C1)C2 | inactive
COc1ccc(Cc2cnc(N)nc2N)cc1OC | inactive
CN1CCc2cccc3c2[C@H]1Cc1ccc(O)c(O)c1-3 | inactive
O=C(c1ccc(O)cc1)c1ccc(O)c(O)c1O | inactive
CCCCCCCCCCCCCCCC(=O)OC(C)C | inactive
O=C(c1ccccc1)c1ccc(O)cc1O | inactive
CNC(=O)c1ccccc1 | inactive

Structure (SMILES) | Potency
O=c1[nH]c(=O)n([C@H]2CCCO2)cc1F | inactive
O=C(O)c1ccc2cc(O)ccc2c1 | inactive
C=CCCCCCC | inactive
Cc1ccc(OC(=O)CC(C)C)cc1 | inactive
CCN(CC)CC(=O)Nc1c(C)cccc1C(=O)OC | inactive
CN=C(NC#N)NCCSCc1nc[nH]c1C | inactive
CCCCCC[C@@H](CCC)C(=O)O | inactive
CC(=O)OC1CC(C)OC(C)O1 (stereo not given) | inactive
CC(=O)O[C@]1(C(C)=O)CC[C@H]2[C@@H]3C=C(Cl)C4=CC(=O)[C@@H]5C[C@@H]5[C@]4(C)[C@H]3CC[C@@]21C | inactive
CN1CCC[C@@H]1Cc1c[nH]c2ccc(CCS(=O)(=O)c3ccccc3)cc12 | inactive
CCCCCCCCC=O | inactive
CCC(C(=O)O)c1ccc(N2Cc3ccccc3C2=O)cc1 (stereo not given) | inactive
O=C(O)[C@H](O)[C@@H](O)[C@H](O[C@@H]1O[C@H](CO)[C@H](O)[C@H](O)[C@H]1O)[C@H](O)CO | inactive
Cc1ccccc1OCC(=O)O | inactive
Nc1ccc(C(=O)N2CC3CC(CN(Cc4ccccc4)C3)C2)cc1 | inactive
CC(=O)O[C@@]12CO[C@@H]1C[C@H](O)[C@@]1(C)C(=O)[C@H](O)C3=C(C)[C@@H](OC(=O)[C@H](O)[C@@H](NC(=O)OC(C)(C)C)c4ccccc4)C[C@@](O)([C@@H](OC(=O)c4ccccc4)[C@H]21)C3(C)C | inactive
Cc1ccncc1 | inactive
CCOC(=O)OCC | inactive
C/C=C(C)/C=C/C=C(C)C | inactive
C=CCOCC(CO)(COCC=C)COCC=C | inactive
